High-throughput results (PubChem BioAssay)
D3 ag: agonists of human D3 dopamine receptor. D3R DiscoveRx beta-arrestin cells, luminescence, 90 min. P35462. 410,000 tested, 0.58% active. max activation, %. AID 652048; in the data active = max activation above about 30%; note: 0% is about no effect
Target sequence (P35462 whole entry, looked up): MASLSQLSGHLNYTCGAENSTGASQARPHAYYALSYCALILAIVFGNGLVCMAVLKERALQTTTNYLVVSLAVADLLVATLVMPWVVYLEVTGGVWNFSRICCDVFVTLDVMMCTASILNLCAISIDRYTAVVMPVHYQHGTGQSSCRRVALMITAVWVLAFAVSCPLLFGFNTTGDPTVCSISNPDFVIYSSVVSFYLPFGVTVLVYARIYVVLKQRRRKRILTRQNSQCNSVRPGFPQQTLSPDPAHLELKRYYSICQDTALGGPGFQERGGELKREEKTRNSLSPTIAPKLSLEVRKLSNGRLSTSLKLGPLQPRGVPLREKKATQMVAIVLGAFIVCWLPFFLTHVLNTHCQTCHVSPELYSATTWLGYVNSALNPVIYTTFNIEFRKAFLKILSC
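Cells at 1500/well, incubated overnight, then treated with pinned compounds (dopamine as control) for 90 min at 37 degrees C. DiscoveRx reagent added for 30 - 60 minutes at room temperature; luminescence read.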
RGS4 inhibitor: inhibitors of human regulator of G protein signaling 4; P49798; Transcreener GDP fluorescence polarization, RGS4-accelerated GTP hydrolysis; Potency, µM (titrated, usually from 114 µM), inactives show at the top dose activity change, negative = inhibition, usual class: inhibitors; 390,000 tested, 0.039% active; AID 504845; active = well fitted inhibition curve with a large enough effect; inconclusive = small, poorly fitted or top-dose-only effect; inactive = no such curve, though single readings can be large or run the other way; note: potency is the fitted concentration of half-maximal effect; % is set by controls: 0 for no effect and ±100 for the full control effect; nearly all actives have a fitted effect of over 75% in size
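MLSMR compounds (23 nl, pin-transferred) preincubated 10 min at room temperature with a 500nM (2x) first reagent, then RGS4 at 900nM (2x) plus Transcreener GDP mix added; fluorescence polarization (620/688 nm) read before and after 90 min at 30 °C.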
D3 antag: D3 dopamine receptor (human) antagonism | 360,000 tested, 2.5% active | D3R cells, DiscoveRx beta-arrestin luminescence, antagonist mode; stronger effect = lower value | AID 652054 | max response, negative = inhibition, %; in the data active = max response below about -50%; inconclusive = no clear call, values can overlap the other calls; note: % is set by controls: 0 for no effect and ±100 for the full control effect
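Cells plated overnight at 1500 cells/well, then exposed to library compounds with dopamine controls for 90 minutes at 37 degrees C. DiscoveRx reagent added for 30–60 minutes at room temperature; luminescence read, quantitative HTS format.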
uPA generation: inhibitors of cell surface uPA generation | cell surface uPA generation assay, qHTS | Potency, µM (top dose mostly 38.3 µM), for inactives: at the top dose activity change, negative = inhibition, most hits filed as inhibitors | 330,000 tested, 0.31% active | AID 540303; active = well fitted inhibition curve with a large enough effect; inconclusive = small, poorly fitted or top-dose-only effect; inactive = no such curve, though single readings can be large or run the other way; tested in mouse RAW 264.7 cells; note: potency is the fitted concentration of half-maximal effect; % is set by controls: 0 for no effect and ±100 for the full control effect; nearly all actives have a fitted effect of over 55% in size
Starred values were filed as active, the others as inactive; ? = inconclusive; / = no result shown; [ ] = another dose, or the depositor's remark. The list is not random: actives were taken first. Their share in the collection is about 3.1%.

SMILES	D3 ag	RGS4 inhibitor	D3 antag	uPA generation
COCCSc1nc2c([nH]c3ccccc32)c(=O)n1-c1ccc(OC)c(OC)c1	0.6	-19.5%	/	/
CC1(C)CC(=O)C2=C(C1)OC(N)=C(C#N)C2c1cccc(OC(=O)c2ccco2)c1 (configuration not stated)	-1.1	22.3%	-90.4*	-5.1%
CCOC(=O)c1cnc2ccc(C(=O)OC)cc2c1Nc1ccc2c(c1)OCCO2	7.7	0.0%	17.0	8.2%
O=C(NCc1ccccn1)c1c(O)c2cccc3c2n(c1=O)CC3	-4.3	-17.3%	-56.3*	5.8%
O=C(Nc1nccs1)c1cc(-c2ccco2)nc2ccccc12	7.6	-37.2%	5.6	-0.8%
CCc1ccccc1NC(=O)C(NS(=O)(=O)c1ccc2c(c1)CCC(=O)N2)c1ccccc1 (configuration not stated)	-4.4	-16.7%	/	/
Cn1c(=O)n(-c2ccc(F)c(Cl)c2)c(=O)c2sc3ccccc3c21	-3.5	8.1%	/	/
Cc1ccc2c(=O)cc(C(=O)Nc3sc4c(c3C(=O)NCc3ccco3)CCC4)oc2c1	-15.7	30.9%	/	/
COc1ccc(N(C)S(=O)(=O)c2cccc(C(=O)NCC(c3cccs3)N(C)C)c2)cc1 (configuration not stated)	-28.4	-25.7%	-67.0*	17.3%
O=C(NCC1COc2ccccc2O1)c1cccc(S(=O)(=O)N2CCOCC2)c1 (configuration not stated)	0.9	1.1%	-61.4*	-4.3%
COc1ccc(C(=O)C2CCN(CC(=O)Nc3ccc(C)cc3)CC2)cc1	-30.9	7.6%	-112.8*	-1.6%
COC(C[C@H]1O[C@H]1[C@H](O)[C@H](C)OCc1ccccc1)OC	37.1*	6.9%	11.5	6.3%
COc1ccccc1N1CCN(CCCN=C2CC(=O)N(C)C(=O)N2C)CC1	-61.9	-0.6%	-55.7*	0.4%
O=C(NC1CC1)c1cccc2c1C(=O)c1ccc(N3CCC(Cc4ccccc4)CC3)cc1S2(=O)=O	26.9	-5.4%	77.9	?
C/C=C/c1ccc(OCCCNC)c(OC)c1	-4.0	-40.3%	-19.1	7.3%
COc1ccc(C(=O)NCC(=O)NCC2COc3ccccc3O2)cc1 (configuration not stated)	0.0	-11.0%	-52.1*	0.2%
COc1ccc(O)c(CN2CCN(C/C=C/c3ccccc3)CC2)c1	-24.2	-13.1%	-76.3*	/
CCc1ccc(NC(=O)C(NS(=O)(=O)c2cccs2)C(C)C)cc1 (configuration not stated)	-3.9	-10.2%	/	/
O=C(CSc1nnc(NC(=O)C2CCC2)s1)Nc1ccc(N2CCOCC2)cc1	-10.7	-55.8%[56.9 µM]	-72.8*	1.9%
CC(C)(C)c1ccc(/C=C/C(=O)NC2=NCCS2)cc1	0.7	-24.8%	15.8	2.4%
c1ccc(CCCCNCC2COc3ccccc3O2)cc1 (configuration not stated)	-7.8	-15.4%	-91.4*	4.6%
Cc1ccc(C(=O)c2c3ccc([N+](=O)[O-])cc3[n+]([O-])n2CCCN)cc1	-3.6	-19.8%	9.0	0.631µM*
CCN(CC)S(=O)(=O)c1ccc(C)c(C)c1	5.1	21.5%	24.7	/
O=C(NCc1ccccn1)c1cc(-c2ccc(-c3ccccc3)cc2)nc2ccccc12	10.5	-2.6%	69.7	1.12µM*
CCOc1cccc(NC(=O)C2CC(=O)N(C)C(=Nc3ccccc3)S2)c1 (configuration not stated)	-0.5	9.0%	15.6	0.1%
SMILES	D3 ag	RGS4 inhibitor	D3 antag	uPA generation
CCN(CC)S(=O)(=O)c1cccc(C(=O)Oc2cccc(NC(=O)c3cccs3)c2)c1	-27.4	-18.0%	12.5	1.7%
CC(C)(C)c1ccc(OCCCCCCN2CCNCC2)cc1	-12.7	-0.8%	-13.7	1.7%
CCn1c(=O)c2cc(C(=O)NCCCOC)sc2c2ccccc21	-6.2	-19.7%	22.4	5.62µM*
CC(CCCN(C)C)C(Cc1ccccc1)c1ccccc1 (configuration not stated)	-8.7	-50.1%	-69.5*	-0.2%
COc1ccccc1N1CCN(CCCCOc2c(OC)cccc2OC)CC1	-15.7	6.7%	-108.2*	-2.8%
CCCCCCSc1cc(-c2nc3ccc(C)cn3c2NCCCC)ccc1OC	70.9*	-4.7%	131.9	14.2%
CC1(C)CN=C(N(C(=O)Nc2ccccc2)c2ccccc2F)S1	30.9*	-17.6%	7.6	-0.3%
CCOC(=O)c1c(/N=C/c2cccc([N+](=O)[O-])c2O)sc(C)c1C	-11.6	?	-101.8*	-1.2%
O=C(N/N=C/c1cc(Br)ccc1O)C(=O)Nc1ccccc1OC(F)(F)C(F)F	48.5*	-4.8%	14.0	/
